In PubChem BioAssay AID1159580 (chemical genetic matrix, 2015):
Screen size: about 5,500 compounds; about 2,000 (36%) were called active. Roughly 18% stayed inconclusive and do not appear here. No stated cut-off is given here; in the data, active means normalized growth mostly below about 0.91 (no sharp cut-off); inconclusive means no clear call, values can overlap the other calls; inactive means mostly above about 0.92. The list shows a part of the results.

Experiment: chemical genetic growth profiling, strain panel (AID 1159580);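 further: tested at 20 µM; growth read once vehicle control cultures reached saturation at 30 °C; 1 = growth at the plate median or of vehicle wells; lower values mean less growth of the strain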
Settings: growth OD

Measured: normalized growth

COc1cc(C(F)(F)F)cc(C(F)(F)F)c1C(=O)Nc1cc(C(F)(F)F)cc(C(F)(F)F)c1
inactive: S. cerevisiae deletion strains, locus YAL013W, strain DEP1, active compounds read low 1.03 | S. cerevisiae deletion strains, locus YBR229C, strain ROT2, active compounds read low 1.02 | S. cerevisiae deletion strains, locus YCL061C, strain MRC1, active compounds read low 1.02 | S. cerevisiae deletion strains, locus YDL101C, strain DUN1, active compounds read low 1.04 | S. cerevisiae deletion strains, locus YDR150W, strain NUM1, active compounds read low 1 | S. cerevisiae deletion strains, locus YEL061C, strain CIN8, active compounds read low 1.01 | S. cerevisiae deletion strains, locus YGR078C, strain PAC10, active compounds read low 1.01 | S. cerevisiae deletion strains, locus YHR030C, strain SLT2, active compounds read low 1.11 | S. cerevisiae deletion strains, locus YHR087W, strain rtc3, active compounds read low 1.04 | S. cerevisiae deletion strains, locus YJR043C, strain POL32, active compounds read low 1.01 | S. cerevisiae deletion strains, locus YJR075W, strain HOC1, active compounds read low 1 | S. cerevisiae deletion strains, locus YLR039C, strain RIC1, active compounds read low 1.03 | S. cerevisiae deletion strains, locus YLR058C, strain SHM2 (second series), active compounds read low 0.998 | S. cerevisiae deletion strains, locus YLR085C, strain ARP6, active compounds read low 1.03 | S. cerevisiae deletion strains, locus YLR262C, strain YPT6, active compounds read low 1.01 | S. cerevisiae deletion strains, locus YML094W, strain GIM5, active compounds read low 1.08 | S. cerevisiae deletion strains, locus YMR219W, strain ESC1, active compounds read low 1.01 | S. cerevisiae deletion strains, locus YMR263W, strain SAP30, active compounds read low 1.01 | S. cerevisiae deletion strains, locus YMR307W, strain GAS1, active compounds read low 1.01 | S. cerevisiae deletion strains, locus YNL128W, strain TEP1, active compounds read low 1 | S. cerevisiae deletion strains, locus YNL153C, strain GIM3, active compounds read low 1.01 | S. cerevisiae deletion strains, locus YNL298W, strain CLA4 (second series), active compounds read low 1.03 | S. cerevisiae deletion strains, locus YNL322C, strain KRE1, active compounds read low 1.01 | S. cerevisiae deletion strains, locus YNR030W, strain Alg12, active compounds read low 1.03 | S. cerevisiae deletion strains, locus YOL006C, strain TOP1, active compounds read low 1.09 | S. cerevisiae deletion strains, locus YPL055C, strain LGE1, active compounds read low 1.07 | S. cerevisiae deletion strains, locus YPL241C, strain CIN2, active compounds read low 1.06 | S. cerevisiae deletion strains, locus YPR135W, strain CTF4, active compounds read low 1.1 | S. cerevisiae strains, strain wild type, active compounds read low 1.01
